Experimental findings from PubChem BioAssay (NCI) are described below.

The structures appear in SMILES notation. About 83,000 compounds went through this panel and 20% of them were active in at least one assay; those are over-represented in the sample as a whole.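 How to read the values: 0–100, growth inhibition (40 = 60% inhibited); 0, no net growth; -100 to 0, cell death (-40 = 40% of starting cells died; -100 = all dead).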 Activity calls are given as the source filed them. How the source made its calls: active means growth percent below 10; inactive means the rest.

The experiment deals with HL-60(TB) leukemia. Nature of the experiment: NCI-60 one-dose screen, 48 h (100 = growth as untreated, 0 = no growth, -100 = all killed). The following applies: 10 µM unless noted.
Regarding `Cc1ccnc(Nc2nc3ccccc3[nH]2)n1`, the growth was 87% (inactive).
Under `CCC(C)(O)CCC(C)(O)CC` (stereo not given) stands 101% (inactive).
Under `C=C(C)[C@@H]1CC[C@]2(/C=N/Nc3ccncc3)CC[C@]3(C)[C@H](CC[C@@H]4[C@@]5(C)CCCNC(C)(C)[C@@H]5CC[C@]43C)[C@@H]12` stands 58.5% (inactive).
To `CC(=O)OC(C)COc1ccc(-c2ccccc2)cc1` (stereo not given) belongs 104% (inactive); to `O=C(NCCCNc1cc(-c2cn(-c3ccccc3)nc2-c2cccc(O)c2)ccn1)c1ccc(F)cc1`, -2.74% (active); to `NCCN1CCNCC1`, 97.6% (inactive).
With `CC(=O)[C@H]1CC[C@]2(C)[C@@H]1CC[C@@H]1[C@@]3(C)CC(CCC#N)(CCC#N)C(=O)C(C)(C)[C@@H]3CC[C@]12C`, the growth is 103% (inactive).
As to `O=S(=O)(NCCCNc1nccc(-c2c(-c3ccc(F)c(O)c3)nc3sccn23)n1)c1ccc(F)cc1`, the growth is -54.8% (active).
`COC(=O)N1CC(Oc2ccccn2)C2CC1c1ccccc1O2` (stereo not given): the growth was 99.8% (inactive).
To `CCOC(=O)c1sc(-c2ccc(OS(=O)(=O)C[C@]34CCC(CC3=O)C4(C)C)c(C=O)c2)nc1C` belongs -5% (active); to `O=C1OC(c2ccccc2)C(O)=C1c1ccccc1` (stereo not given), 101% (inactive); to `N#Cc1ccc(NC(=O)Nc2nc3ccc(OC(F)(F)F)cc3s2)cc1`, -47% (active).
In the case of `C=C1CCC2C3(C)COC(c4c(OC)cccc4OC)OC3CCC2(C)C1C/C=C1/C(=O)OCC1O` (stereo not given), the growth is 29.4% (inactive).
To `NC(CSC(c1ccccc1)(c1ccccc1)c1cccc2ccccc12)C(=O)O` (stereo not given) belongs 88.5% (inactive); to `O=C(/C=C/C(=O)c1ccccc1)c1ccccc1`, 57.3% (inactive); to `N=c1nc(N2CCCCC2)cc(N)n1O`, 92.4% (inactive).
To `NS(=O)(=O)c1ccc(CN=C2NC(=O)S/C2=C\c2ccc(Br)cc2)cc1` belongs 97.5% (inactive); to `O=C(O)c1ccccc1Nc1cccc(S(F)(F)(F)(F)F)c1`, 96.9% (inactive).
Consider `COC(=O)[C@@H]1CCCN1C(=O)[C@@H]1CCCN1C(=O)[C@H](Cc1ccccc1)NC(=S)Nc1cc(C(F)(F)F)cc(C(F)(F)F)c1`, for which the growth is 55.7% (inactive).
Under `CCN1/C(=C/C(C)=C/c2sc3ccc4ccccc4c3[n+]2CC)Sc2ccc3ccccc3c21` stands -52.1% (active).
With `Cc1ccc(-c2nc(C#N)c(S(=O)(=O)N(C)C)o2)cc1`, the growth was 0.829% (active).
Under `c1ccc2cc(C[n+]3ccn(CCCCCCCCCCCCn4cc[n+](Cc5ccc6ccccc6c5)c4)c3)ccc2c1` stands -69.5% (active); under `CC(=O)CC[C@H]1C(=O)N[C@@H](C(C)C)C(=O)N[C@@H](Cc2cc(O)cc(F)c2)C(=O)N2CCC[C@H](N2)C(=O)O[C@H](/C(C)=C/C=C/C(=O)OC(C)(C)C)C/C=C/C=C/[C@H](O)[C@H](C)[C@H]1O`, 56% (inactive); under `COc1ccc(/C=C/c2c(C(=O)/C=C/c3ccc(F)cc3)c(C)nc3ccccc23)cc1`, 24.2% (inactive).
To `O=C(Nc1cccc(-c2nc3ccccc3[nH]2)c1)c1cccc(NC(=O)c2ccco2)c1` belongs 88.9% (inactive).
To `COc1cc2oc(-c3cccc(C(=O)Nc4ccc(C)cc4)c3)cc(=O)c2c(OC)c1OC` belongs 7.26% (active); to `O=C1NC(Cc2c[nH]c3ccccc23)C(=O)N1Cc1ccc(Cl)cc1` (stereo not given), 74% (inactive).
`O=C1/C(=C/c2ccc(-c3cccc(C(F)(F)F)c3)o2)SC(=S)N1CCc1ccc(O)cc1`: the growth was 35.7% (inactive).
In the case of `CCOCCOCCOCCOCCOCCOCCOCCOCCOCCO` (tested in a mixture with another compound), the growth is -54.9% (active).
With `CCCCCCNC(=O)c1cc(NCc2cc(O)ccc2O)ccc1O`, the growth is -6.21% (active).
On to `Oc1cccc(-c2nc(-c3n[nH]c(=S)n3-c3ccccc3)cc3c2[nH]c2ccccc23)c1`, for which the growth is 4.29% (active).
As to `CCCCCCCCN(CCCCCCCC)C(=N)c1ccnc2ccccc12`, the growth is -68.5% (active).
As to `c1ccc(CSc2ncnc3nc[nH]c23)nc1`, the growth was 96.4% (inactive).
Take `N#CCCN1C/C(=C/c2ccc(Cl)cc2)C(=O)/C(=C/c2ccc(Cl)cc2)C1`: the growth was -16.5% (active).
Consider `N#CC1c2ccccc2-c2ccccc2N1C(=O)c1ccccc1` (stereo not given), for which the growth is 21.6% (inactive).
`COc1cc2c3c(n([C@H]4CCOC4)c(=O)c2cc1OC)-c1cc2c(cc1C3=O)OCO2`: the growth is 25% (inactive).
To `O=c1[nH]cnc2c1C(c1ccc(Br)cc1)c1sc3c(F)cccc3c1O2` (stereo not given) belongs 99.4% (inactive); to `COC(=O)N/N=C/c1coc2ccc(Cl)cc2c1=O`, 105% (inactive).
In the case of `Cc1cc(Cl)ccc1NC(=O)/C(Cl)=C1/Sc2ccccc2NC1=O`, the growth is 93.1% (inactive).
Turning to `COCCNc1ccc2c3c(cccc13)C(=O)N(CCN(C)C)C2=O`, the growth was -17% (active).
